Source: PubChem BioAssay AID652283 (National Center for Advancing Translational Sciences (NCATS), 2013)
Inconclusive results are not listed. Values without a mark were called inactive. Calls of active or inactive are those of the source. Calls follow the shape of the dose curve; as a rule, active = well fitted inhibition curve with a large enough effect; inconclusive = small, poorly fitted or top-dose-only effect; inactive = no such curve, though single readings can be large or run the other way.

assay: qHTS Assay for Lipid Storage Modulators: COS7 Assay against Probe and Analogs; settings: COS7 lipid droplet area, BODIPY imaging, 18 h
Source text: Storing lipids as a reservoir for energy or the anabolism of elementary metabolites is a common feature of probably all cells and is conserved from bacteria to humans. The universal cellular lipid storage organelle is the so-called lipid storage droplet (LD). Although ubiquitous, LDs share a simple structure composed of a hydrophobic core that harbors the storage lipids, which is shielded by a droplet-specific phospholipid monolayer to which proteins are attached. The current model of LD biogenesis involves an incorporation of the lipid core into the membrane leaflets of the endoplasmic reticulum (ER) followed by a subsequent budding-like maturation of a LD, which ultimately pinches off. Once released, LD volume can increase by localized lipogenesis or fusion of existing droplets. Storage lipids are re-mobilized enzymatically by lipase activity. Lipase regulation in the adipocyte is heavily studied and involves multiple components including catecholamine signaling, the LD-associated proteins Perilipin and comparative gene identification-58 (CGI-58) and at least two lipases named hormone sensitive lipase (HSL) and adipocyte triglyceride lipase (ATGL). LD regulation outside of the adipocyte is poorly understood and only few components are known. However, there is an urgent need to learn more about ectopic fat depots as mislocalized storage of lipids, for example in the liver or muscle, is an eminent health problem associated with insulin resistance or the metabolic syndrome. We developed a laser-scanning cytometer assay to enable 1,536-well screening and combined the results of the small molecules screen with an RNAi database based on lipid storage. In this assay we tested analogs of the probe against a mammalian cell line (COS7), to see if these small molecules could disrupt lipid storage. NIH Molecular Libraries Probe Production Centers Network [MLPCN] NIH Chemical Genomics Center [NCGC] MLPCN Grant: MH085686 Assay Submitter (PI): Mathias Beller, Max-Planck-Institut fur Biophysikalische Chemie
COS7 cells were obtained from ATCC (CRL-1651), 5500 cells/well were dispensed into Corning 96 well imaging plate (catalog # 3340), and cultured in 100 uL of 1:1 DMEM medium (PAA) contain 10% fetal bovine serum (FBS) for 24 hours at 37 degrees C, 95% humidity, and 5% CO2. The medium was exchanged for compound treatment. Compound treatment occurred in 150 microL serum reduced medium (5% FBS) and 0.2% DMSO in presence of 400 microM oleic acid for 17-18 h. Cells were then fixed (3.7 % formaldehyde in PBS, 5 min), permeabilized (0.1% Triton X100, 5 min) and washed three times with PBS. Lipid droplets (1:2000 BODIPY 493/503) and nuclei (1:1000 Hoechst 33342) were stained for 1h. Imaging was performed in a Zeiss Axiovert automatic microscope. Number of lipid droplet accumulated in […] cells were analyzed using visual examination of the microscopic images and additional quantification by image segmentation using Cell Profiler.

SMILES	max response [%]	Potency
CCOc1ccc(CCNC(=O)c2cc3cccnc3n2Cc2cccc(C)c2)cc1OCC	0	–
CCOc1ccc(CCNC(=O)c2cc3ncccc3n2Cc2cccc(C)c2)cc1OCC	6.92	–
CCOc1ccc(CCNC(=O)c2cc3ccccc3n2Cc2cccc(C)n2)cc1OCC	–	590 nM (active)
CCOc1ccc(CCNC(=O)c2cc3ccncc3n2Cc2cccc(C)c2)cc1OCC	-1.73	–
CCOc1ccc(CCNC(=O)c2cc3ccccc3n2Cc2cccc(C)c2)cc1OCC	–	264 nM (active)
CCOc1ccc(CCNC(=O)c2cc3sccc3n2Cc2ccc(F)cc2F)cc1OCC	–	1180 nM (active)
CCOc1ccc(CCNC(=O)c2cc3ccncc3n2Cc2cccc(C)n2)cc1OCC	-22.2	–
CCOc1ccc(CCNC(=O)c2ccc(C(=O)c3ccccc3)cc2)cc1OCC	-5.7	–
CCOc1ccc(CCNC(=O)c2cc3ncccc3n2Cc2cccc(C)n2)cc1OCC	-5.54	–
CCOc1ccc(CCNC(=O)c2cc3cnccc3n2Cc2cccc(C)c2)cc1OCC	-13.8	–
CCOC(=O)C1CCN(C(=O)C2(NC(=O)Nc3ccccc3Cl)CCCC2)CC1	–	5870 nM (active)
CCOc1ccc(CCNC(=O)c2cc3ccccc3n2CCN2CCOCC2)cc1OCC	–	5260 nM (active)
CCOc1ccc(CCNC(=O)c2ccccc2)cc1OCC	-7.94	–
CCOc1ccc(CCNC(=O)c2cc3ccccc3n2Cc2ccccn2)cc1OCC	–	1660 nM (active)
CCOc1ccc(CCNC(=O)c2cc3cnccc3n2Cc2cccc(C)n2)cc1OCC	-1.53	–
